Experimental data taken from PubChem BioAssay (EPA / NIEHS).
Active and inactive are the calls of the source. How the source made its calls: active means hit-call score of the fitted dose curve at least 0.9, where 1 is the maximum; inactive means score below 0.9.

Key:
Conditions in all cases: mRNA level, 48 h; actives raise or lower the signal
CYP2C8 (gene 1558) = assay: LTEA_HepaRG_CYP2C8: Life Technologies and Expression Analysis (LTEA) Assay for CYP2C8 using HepaRG (AID 2283483)
How it was run: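 HepaRG (human liver line), 48 h chemical exposure, 8-pt half-log series from 100 uM, 0.5% DMSO vehicle. Readout: CYP2C8 transcript by qRT-PCR, housekeeping-normalized. Bidirectional fit vs DMSO baseline.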

CYP2C9 (gene 1559) = assay: LTEA_HepaRG_CYP2C9: Life Technologies and Expression Analysis (LTEA) Assay for CYP2C9 using HepaRG (AID 2283484)
How it was run: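 HepaRG, 48 h dosing, 8-pt half-log series, top 100 uM, 0.5% DMSO vehicle. Read-out: CYP2C9 transcript by TaqMan qRT-PCR, housekeeping-normalized (ACTB/GAPDH/POLR2A). Gain or loss fitted vs DMSO baseline.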

CYP2E1 (gene 1571) = assay: LTEA_HepaRG_CYP2E1: Life Technologies and Expression Analysis (LTEA) Assay for CYP2E1 using HepaRG (AID 2283485)
How it was run: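 CYP2E1 transcript was measured by TaqMan qRT-PCR in human HepaRG cultures after 48 h chemical exposure (top 100 uM, half-log steps, 0.5% DMSO vehicle). Housekeeping-gene normalization; gain or loss fitted relative to DMSO baseline.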

CYP4A11 (gene 1579) = assay: LTEA_HepaRG_CYP4A11: Life Technologies and Expression Analysis (LTEA) Assay for CYP4A11 using HepaRG (AID 2283486)
How it was run: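 Readout is CYP4A11 mRNA induction or suppression (qRT-PCR, ACTB/GAPDH/POLR2A normalization) in human HepaRG cells after 48 h chemical treatment, concentrations to 100 uM in 0.5% DMSO, fitted bidirectionally against vehicle.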

[1] = read-out: DNA damage-inducible transcript 3 (DDIT3), DDIT3 (gene 1649); assay: LTEA_HepaRG_DDIT3: Life Technologies and Expression Analysis (LTEA) Assay for DNA damage-inducible transcript 3 (DDIT3) using HepaRG (AID 2283488)
How it was run: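 qRT-PCR readout (Fluidigm TaqMan), housekeeping-normalized to ACTB, GAPDH, POLR2A. HepaRG cells, 48 h exposure, 8-point half-log series from 100 uM in 0.5% DMSO, duplicates. Gain or loss of signal fitted against DMSO baseline.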

[2] = read-out: Pro-epidermal growth factor (Homo sapiens) (UniProt P01133); assay: LTEA_HepaRG_EGF: Life Technologies and Expression Analysis (LTEA) Assay for Epidermal growth factor (EGF) using HepaRG (AID 2283489)
How it was run: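 EGF expression changes in human HepaRG cells are scored by bidirectional fitting relative to 0.5% DMSO controls. Chemicals are tested at eight half-log concentrations up to 100 uM for 48 h in serum-free induction medium.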

[3] = read-out: Early growth response protein 1 (EGR1) transcription factor, EGR1 (gene 1958); assay: LTEA_HepaRG_EGR1: Life Technologies and Expression Analysis (LTEA) Assay for Early growth response protein 1 (EGR1) transcription factor using HepaRG (AID 2283490)
How it was run: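 HepaRG, 48 h exposure, 8-pt half-log series from 100 uM, 0.5% DMSO vehicle; EGR1 transcript by TaqMan qRT-PCR (Fluidigm array), housekeeping-normalized; bidirectional fit relative to DMSO baseline.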

[4] = read-out: Ezrin (EZR), EZR (gene 7430); assay: LTEA_HepaRG_EZR: Life Technologies and Expression Analysis (LTEA) Assay for Ezrin (EZR) using HepaRG (AID 2283491)
How it was run: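 Read-out is EZR transcript level by qRT-PCR, normalized to three housekeeping genes and fitted bidirectionally against the DMSO control. Human HepaRG cells received test chemicals for 48 h at eight half-log concentrations up to 100 uM in 0.5% DMSO.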

CYP3A5 (gene 1577) = assay: LTEA_HepaRG_CYP3A5: Life Technologies and Expression Analysis (LTEA) Assay for CYP3A5 using HepaRG (AID 2283493)
How it was run: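 qRT-PCR read-out: CYP3A5 transcript in HepaRG lysates, housekeeping-normalized (ACTB/GAPDH/POLR2A), fitted bidirectionally against 0.5% DMSO baseline. Exposure 48 h, eight half-log concentrations up to 100 uM, duplicates.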

[5] = read-out: Fatty Acid-Binding Protein 1 (FABP1), FABP1 (gene 2168); assay: LTEA_HepaRG_FABP1: Life Technologies and Expression Analysis (LTEA) Assay for Fatty Acid-Binding Protein 1 (FABP1) using HepaRG (AID 2283494)
How it was run: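 qRT-PCR readout of FABP1 transcript (normalized to three housekeeping genes) after 48 h chemical exposure of HepaRG cells; eight concentrations, half-log steps, max 100 uM, 0.5% DMSO vehicle; gain or loss fitted relative to DMSO baseline.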

[6] = read-out: Cytochrome P450 4A22 (Homo sapiens) (UniProt Q5TCH4); assay: LTEA_HepaRG_CYP4A22: Life Technologies and Expression Analysis (LTEA) Assay for Cytochrome P450 4A22 (CYP4A22) using HepaRG (AID 2283495)
How it was run: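 Cryopreserved HepaRG cells, plated and cultured 48 h, then switched to serum-free induction medium and treated 48 h (duplicates, up to 100 uM, half-log steps, 0.5% DMSO). Expression change of CYP4A22 was fitted bidirectionally against vehicle.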

[7] = read-out: Cytochrome P450 7A1 (Homo sapiens) (UniProt P22680); assay: LTEA_HepaRG_CYP7A1: Life Technologies and Expression Analysis (LTEA) Assay for Cytochrome P450 7A1 (CYP7A1) using HepaRG (AID 2283496)
How it was run: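 Using 0.5% DMSO as vehicle and baseline, chemicals were tested in duplicate over an 8-point range from 100 uM on HepaRG cells for 48 h; qRT-PCR signals were normalised to ACTB, GAPDH and POLR2A.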

[8] = read-out: Glutathione S-Transferase (GSTA2), GSTA2 (gene 2939); assay: LTEA_HepaRG_GSTA2: Life Technologies and Expression Analysis (LTEA) Assay for Glutathione S-Transferase (GSTA2) using HepaRG (AID 2283497)
How it was run: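 qRT-PCR readout of GSTA2 transcript, normalized to three housekeeping genes, fitted bidirectionally against 0.5% DMSO baseline. Differentiated HepaRG cells received compound for 48 h at 8 concentrations (top 100 uM, half-log steps).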

[9] = read-out: Glutamate-cysteine ligase catalytic (GCLC), GCLC (gene 2729); assay: LTEA_HepaRG_GCLC: Life Technologies and Expression Analysis (LTEA) Assay for Glutamate-cysteine ligase catalytic (GCLC) using HepaRG (AID 2283498)
How it was run: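 HepaRG, 48 h exposure, 8-pt half-log series from 100 uM, 0.5% DMSO vehicle; TaqMan qRT-PCR for GCLC mRNA, housekeeping-normalized; bidirectional curve fit vs DMSO baseline.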

[10] = read-out: growth arrest and DNA damage 45 (GADD45G), GADD45G (gene 10912); assay: LTEA_HepaRG_GADD45G: Life Technologies and Expression Analysis (LTEA) Assay for growth arrest and DNA damage 45 (GADD45G) using HepaRG (AID 2283499)
How it was run: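 Human hepatic HepaRG line treated 48 h with chemicals (eight concentrations, half-log steps from 100 uM); transcript induction or repression of GADD45G scored by qRT-PCR versus DMSO vehicle.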

[11] = read-out: Glutamate-cysteine ligase regulatory (GCLM), GCLM (gene 2730); assay: LTEA_HepaRG_GCLM: Life Technologies and Expression Analysis (LTEA) Assay for Glutamate-cysteine ligase regulatory (GCLM) using HepaRG (AID 2283500)
How it was run: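 HepaRG, 48 h dosing, 100 uM top, half-log x8, 0.5% DMSO vehicle. Readout: GCLM mRNA by TaqMan qRT-PCR, housekeeping-normalized (ACTB/GAPDH/POLR2A). Curves fit bidirectionally vs DMSO baseline.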

[12] = read-out: Glutathione S-transferase M3 (GSTM3), GSTM3 (gene 2947); assay: LTEA_HepaRG_GSTM3: Life Technologies and Expression Analysis (LTEA) Assay for Glutathione S-transferase M3 (GSTM3) using HepaRG (AID 2283501)
How it was run: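 Changes in GSTM3 expression, an oxidative-stress marker, were scored by bidirectional curve fitting against 0.5% DMSO vehicle. Human HepaRG cultures received chemicals for 48 h in duplicate, highest concentration 100 uM with half-log dilutions.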

[13] = read-out: Heat shock 70 kDa protein 1 (HSPA1A), gene 3303; assay: LTEA_HepaRG_HSPA1A: Life Technologies and Expression Analysis (LTEA) Assay for Heat shock 70 kDa protein 1 (HSPA1A) using HepaRG (AID 2283502)
How it was run: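 HepaRG, 48 h exposure, 8-pt half-log CRC from 100 uM in 0.5% DMSO, duplicates. Readout: TaqMan qRT-PCR of HSPA1A mRNA, housekeeping-normalized (ACTB/GAPDH/POLR2A). Bidirectional fit vs 0.5% DMSO baseline.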

Measured: AC50

O=C(NC(=O)c1c(F)cccc1F)Nc1ccc(OC(F)(F)C(F)OC(F)(F)F)c(Cl)c1 (configuration not stated)
inactive: all assays above

OCCOc1ccccc1
not listed: [6]
inactive: all other assays above

CC[C@H](C)[C@H]1O[C@]2(C=C[C@@H]1C)C[C@@H]1C[C@@H](C/C=C(\C)[C@@H](O[C@H]3C[C@H](OC)[C@@H](O[C@H]4C[C@H](OC)[C@@H](O)[C@H](C)O4)[C@H](C)O3)[C@@H](C)/C=C/C=C3\CO[C@@H]4[C@H](O)C(C)=C[C@@H](C(=O)O1)[C@]34O)O2 (tested in a mixture with another compound)
inactive: [3] | [10]
active: CYP2C8 (gene 1558) 14.1 µM | CYP2C9 (gene 1559) 7.85 µM | CYP2E1 (gene 1571) 8.08 µM | CYP4A11 (gene 1579) 7.39 µM | [1] 10.1 µM | [2] 48.4 µM | [4] 7.92 µM | CYP3A5 (gene 1577) 6 µM | [5] 8.68 µM | [7] 15 µM | [8] 7.88 µM | [9] 7.09 µM | [11] 7.66 µM | [12] 9.57 µM | [13] 44.2 µM

CC(C)OC(=O)Nc1cccc(Cl)c1
not listed: CYP2E1 (gene 1571) | [6]
inactive: all other assays above

CCC(C)(NC(=O)c1cc(Cl)c(C)c(Cl)c1)C(=O)CCl (configuration not stated)
inactive: [2] | [3] | [9] | [10] | [11]
active: CYP2C8 (gene 1558) 81.6 µM | CYP2C9 (gene 1559) 79.5 µM | CYP2E1 (gene 1571) 44 µM | CYP4A11 (gene 1579) 50.2 µM | [1] 78.3 µM | [4] 75.7 µM | CYP3A5 (gene 1577) 89.6 µM | [5] 46.5 µM | [7] 73.8 µM | [8] 78.7 µM | [12] 50.2 µM | [13] 89.2 µM

C#CCN1C(=O)COc2cc(F)c(N3C(=O)C4=C(CCCC4)C3=O)cc21
active: CYP2E1 (gene 1571) 26.1 µM | CYP4A11 (gene 1579) 20.5 µM | [3] 12 µM | [5] 25.4 µM
not listed: [6]
inactive: all other assays above
